Compounds with a hit are over-represented: about 10% of the library has one in this group of screens.
GLS inhibitor = glutaminase GLS (human) inhibition; O94925; GLS enzymatic activity, qHTS titration; Potency, µM (doses to about 45.5 µM), for inactives: at the highest dose activity change, negative = inhibition, usual class: inhibitors; actives 0.21% (n = 410,000); further: on the % scale 0 is the no-effect control and ±100 the full control effect
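Human kidney-isoform GLS in 45 mM KH2PO4 pH 8.2, 0.02% Tween-20, with compound, started with 1mM L-Glutamine (added stock). Glutamate oxidase/HRP/Amplex red coupled fluorescence read at start and after 30 min at RT.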
HP1b binding inh = HP1-beta chromodomain-methylated histone interaction inhibition; P83916; AlphaScreen HP1-beta / biotin-H3K9me3 peptide binding; Potency, µM (highest dose often 114 µM), for the others: at the highest dose activity change, negative = inhibition, most hits filed as inhibitors; actives 0.56% (n = 390,000); further: nearly all actives have a fitted effect of over 70% in size
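HP1-beta protein (50 nM final) preincubated 30 min at room temperature with biotinylated H3(1-18)K9me3 peptide (50 nM) in PBS pH 7.4, 0.01% Tween-20, then compound added for 30 min. AlphaScreen streptavidin donor/nickel chelate acceptor beads (10 ug/mL final), 30 min dark, luminescence read.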
G9a inh = blocks human histone lysine methyltransferase G9a; Q96KQ7; G9a H3K9 monomethylation, AlphaScreen, 2 h; Potency, µM (titrated, usually from 102 µM), inactives show at the top dose activity, negative = inhibition, actives largely listed as inhibitors; actives 8.8% (n = 350,000); AID 504332; further: on the % scale 0 is the no-effect control and ±100 the full control effect; nearly all actives have a fitted effect of over 75% in size
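AlphaScreen read-out: biotin-H3K9 peptide (500 nM) methylation by 20 nM enzyme with 20 uM SAM, 2 h at room temperature after 15 min compound preincubation; anti-monomethyl H3K9 antibody plus donor/acceptor beads, 10 min dark.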
L3MBTL1 inh = inhibitors of human L3MBTL1. Q9Y468. AlphaScreen L3MBTL1–H3K9me1 peptide binding. Potency, µM (top dose mostly 57.1 µM), without a hit: at the highest dose activity, negative = inhibition, hits mostly inhibitors. actives 0.66% (n = 230,000); further: on the % scale 0 is the no-effect control and ±100 the full control effect; nearly all actives have a fitted effect of over 60% in size
Target sequence (Q9Y468 whole entry, looked up): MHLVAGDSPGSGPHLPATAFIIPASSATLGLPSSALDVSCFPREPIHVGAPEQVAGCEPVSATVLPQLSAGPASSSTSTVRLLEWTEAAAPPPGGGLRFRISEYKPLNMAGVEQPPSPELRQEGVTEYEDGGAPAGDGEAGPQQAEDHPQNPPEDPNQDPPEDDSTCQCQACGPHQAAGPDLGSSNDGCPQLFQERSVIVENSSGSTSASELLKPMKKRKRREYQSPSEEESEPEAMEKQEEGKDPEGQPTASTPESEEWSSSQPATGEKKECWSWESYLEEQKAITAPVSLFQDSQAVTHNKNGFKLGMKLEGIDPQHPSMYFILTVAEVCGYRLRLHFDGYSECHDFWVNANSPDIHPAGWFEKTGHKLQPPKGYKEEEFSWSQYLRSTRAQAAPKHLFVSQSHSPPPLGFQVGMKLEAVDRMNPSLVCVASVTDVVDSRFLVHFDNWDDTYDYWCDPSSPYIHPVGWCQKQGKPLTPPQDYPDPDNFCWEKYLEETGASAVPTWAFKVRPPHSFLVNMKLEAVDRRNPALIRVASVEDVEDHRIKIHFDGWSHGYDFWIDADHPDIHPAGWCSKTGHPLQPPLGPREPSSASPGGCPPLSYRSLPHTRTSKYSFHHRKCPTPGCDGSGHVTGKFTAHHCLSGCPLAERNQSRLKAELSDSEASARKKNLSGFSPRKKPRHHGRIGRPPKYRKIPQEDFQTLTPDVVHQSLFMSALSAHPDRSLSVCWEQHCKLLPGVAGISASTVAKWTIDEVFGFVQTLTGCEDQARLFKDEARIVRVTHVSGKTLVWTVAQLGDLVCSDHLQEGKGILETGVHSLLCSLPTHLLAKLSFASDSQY
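Displacement of a biotinylated histone H3(1-15) peptide monomethylated at Lys9 (75 nM) from L3MBTL1 (50 nM) was measured by AlphaScreen after a 30 min room-temperature compound incubation; cefsulodin titration served as intraplate control.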
BAZ2B block = BAZ2B (human) inhibition | Q9UIF8 | AlphaScreen BAZ2B-H3K14Ac peptide displacement | Potency, µM (series often up to 114 µM), for inactives: at the highest dose activity change, negative = inhibition, hits mostly inhibitors | actives 4.4% (n = 360,000) | AID 504333; further: on the % scale 0 is the no-effect control and ±100 the full control effect; nearly all actives have a fitted effect of over 60% in size
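Protein-peptide AlphaScreen: BAZ2B 50 nM, b-H3K14Ac 50 nM, 1x PBS pH 7.4 + 0.01% Tween-20. Preincubation 30 min RT; cpd 30 min RT (top 110 uM); beads 20 min RT, light-protected.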
JMJD2A Tudor = inhibitors of human JMJD2A Tudor domain; O75164; AlphaScreen JMJD2A-Tudor / H3K4me3 peptide binding; Potency, µM (top dose mostly 114 µM), for inactives: top-dose activity change, negative = inhibition, hits mostly inhibitors; actives 4.4% (n = 390,000); AID 504339; further: on the % scale 0 is the no-effect control and ±100 the full control effect; nearly all actives have a fitted effect of over 50% in size
The depositor's hits bear a star; ? = inconclusive; . = no result given; ! = not confirmed by another sample; [ ] = another dose, or the depositor's remark. The call rests on the fitted dose curve; in most records, active means well fitted curve in the direction sought with a large enough effect; inconclusive means small, poorly fitted or top-dose-only effect, or another doubt; inactive means no such curve, though single readings can be large; an effect the other way counts as inactive or inconclusive. Potency means the concentration at half of the fitted maximal effect.

SMILES	GLS inhibitor	HP1b binding inh	G9a inh	L3MBTL1 inh	BAZ2B block	JMJD2A Tudor
Cn1cc(C(=O)NCCc2ccc(Cl)cc2)c(=O)c2cc(S(=O)(=O)N3CCOCC3)ccc21	-1.2%	29.9%	6.4%[59 µM]	.	.	-3.7%
COCCNC(=O)c1ccc2c(=O)n(CCCN3CCCC3=O)c(=S)[nH]c2c1	-24.1%	14.3%	?	.	?	?
CCCN(CCC)C(=O)Cn1c(=O)n(-c2ccc(OC)cc2OC)c(=O)c2c3c(sc21)CCC3	1.3%	26.5%	-4.1%[59 µM]	.	-1.8%	4.8%
COc1ccc(-c2nnc(SC(C(=O)c3c[nH]c4ccccc34)c3ccccc3)n2N)cc1OC (stereo not given)	10.8%	1.8%	8.91µM*	-12.6%	-38.9%	?
COc1ccc(CN2CCN(Cc3ccc(C)cc3)CC2)c(OC)c1	-6.0%	?	50.1µM*	.	22.4µM*	3.16µM*
O=C(O)CCCCCNc1nc(=S)[nH]c2ccccc12	0.6%	5.1%	?	31.3%	?	22.4µM*
O=C(O)c1cccnc1SC1CC(=O)N(c2ccc(OC(F)F)cc2)C1=O (stereo not given)	3.5%	22.3%	44.7µM*	.	-17.8%	-4.5%
[O-][n+]1cccc(CO)c1	-0.1%	.	-13.8%[12.7 µM]	.	.	.
CCc1cc2c(=O)n3c(nc2s1)-c1[nH]c2ccc(OC)cc2c1CC3	-2.6%	21.3%	?	2.6%	7.7%	22.4µM*
COc1ccc(OC)c(C(=O)NC(CC(N)=O)c2ccc(N3CCN(c4ccccc4)CC3)c([N+](=O)[O-])c2)c1 (stereo not given)	6.2%	20.8%	?	-4.5%	-37.8%	?
Nc1nc(-c2ccccn2)nc(N)c1Cc1ccc(Cl)cc1Cl	0.0%	34.0%	-6.0%	3.55µM*	7.94µM*	89.1µM*
O=C(c1ccc2c(c1)OCCO2)N1CCN(c2nc(-c3cccs3)nc3ccccc23)CC1	.	19.5%	.	.	.	-20.4%
Cc1ccc(S(=O)(=O)NC(C(=O)Oc2ccc3ccc(=O)oc3c2)c2ccccc2)cc1 (stereo not given)	11.6%	37.3%	7.94µM*	9.3%	1.0%	-11.6%
COc1ccc(-c2nc3sc(CCNC(=O)C(=O)Nc4ccc(C)c(F)c4)c(C)n3n2)cc1	4.7%	17.7%	3.7%[59 µM]	.	-17.1%	-19.5%
Cc1cc(C(C2C(=O)CC(C)(C)CC2=O)C2C(=O)CC(C)(C)CC2=O)cc(C)c1OC(F)F	4.0%	3.9%	31.6µM*	.	-11.6%	-25.2%
CC1CCN(CC(=O)N2CCc3ccccc32)CC1	1.9%	44.4%	53.1%	.	1.0%	-2.3%
COc1ccc(-c2nsc(NC(=O)c3ccccc3Br)n2)cc1	4.3%	59.9%	-1.0%[59 µM]	.	-2.1%	-0.9%
Cn1c(CSCCOc2ccccc2)n[nH]c1=S	-1.3%	5.4%	10µM*	-7.9%	-21.1%	6.31µM*
CCCC(=O)Nc1cc(-c2nc3cccnc3s2)ccc1C	-2.1%	-15.0%	?	.	?	-33.9%
CC(=O)c1ccc(OCC(=O)N2CCCCC2)cc1	-6.5%	.	.	.	.	.
Clc1ccc(-c2nc3ncccn3c2Nc2ccc3c(c2)OCO3)cc1	-0.2%	8.9%	12.0%	-1.6%	-20.4%	-12.6%[57.1 µM]
C/C=C\C(=O)Nc1cccc(C2=NOC3(C2)C[C@@H](C(N)=O)N(C(=O)C2(C)CC2)C3)c1 (stereo not given in full)	-7.9%	29.8%	-1.2%[12.7 µM]	.	3.4%	-5.0%
CCCCC[C@H](O)/C=C/[C@H]1C=CC(=O)[C@@H]1C/C=C\CCCC(=O)O	.	.	35.5µM*!	?	50.1µM*	.
O=C(O)/C=C/C(=O)Nc1cccc2c1-c1ccccc1C2=O	-10.4%	44.7%	.	.	.	-27.8%
c1ccc2c(CCC3CCNCC3)c[nH]c2c1	17.2%	.	.	.	.	.
N#Cc1c(-n2ncnc2-c2ccccc2Cl)sc2c1CCCCC2	-0.2%	-18.6%	-38.1%[59 µM]	.	-26.2%	-35.6%

Screening results from PubChem BioAssay.
